ChEMBL document CHEMBL3988442, “University of Dundee, Small-Polar-MMV Screening Library” (2021)

target: AMP-activated protein kinase, AMPK (Homo sapiens) (UniProt P54646+O43741+P54619+Q9UGJ0+Q9Y478+Q13131+Q9UGI9); assay: AMP-dependent Kinase enzyme assay. An in vitro enzyme assay that detects ADP turnover that is directly proportional to AMPK activity. This uses naive AMPK that is activated during the assay with MK-8722; type: functional; set-up: scale not given: direction of the effect not stated beside the values; details: 30 µM

Row | SMILES | Percent Effect
1 | COc1ccc(F)cc1C(=O)C1CCCN(Cc2ccc(C)s2)C1 (centres undefined) | 6.05%
2 | CCc1cccc2c(CC(=O)N(C)CCN(C)C)c(C)[nH]c12 | 9.67%
3 | COc1ccc(Cl)cc1CN(C)C(=O)CN1C(=O)CCC1C (centres undefined) | 6.65%
4 | Cc1nc(N)nc(C)c1CC(=O)N1CCCN(CC2CC2)C(C(C)C)C1 (centres undefined) | -4.33%
5 | CCc1cccc(NC(=O)CCN2CC=C(c3cnn(C)c3)CC2)c1 | 11.6%
6 | CNC(=O)[C@@H]1CN(Cc2ccccc2)C[C@H]1C(=O)c1ccc(F)cc1 | 12%
7 | Cn1cc(C2=CCN(CCCC(=O)Nc3ccc(C#N)cc3)CC2)cn1 | 7.78%
8 | CC(C)c1cc(N2CCCC3(CCN(C)C3)C2)ncn1 (centres undefined) | 1.53%
9 | CC(Cc1cccc(F)c1)NCc1cnc(N2CCN(C)CC2)nc1 (centres undefined) | 8.49%
10 | CCc1nnc(NC(=O)CCN2CC=C(c3cnn(C)c3)CC2)s1 | 7.71%
11 | O=C(C1CC1)N1CCc2c(ncnc2N2CCN3CCCC3C2)C1 (centres undefined) | -5.38%
12 | COc1ccc(NC(=O)CCN2CC=C(c3cnn(C)c3)CC2)c(C)c1 | 6.63%
13 | Cn1ncc2c(NC3CN4CCC3CC4)nc(-c3ccncc3)nc21 (centres undefined) | 5.93%
14 | COc1ncnc(N)c1CNCCc1ccccc1 | -4.78%
15 | CSc1nccc(N2CCC3(CCCN(CC4CC4)C3)C2)n1 (centres undefined) | 2.58%
16 | Cc1nc(C)c(CC(=O)N2CCCN(CC3CC3)C(C(C)C)C2)c(=O)[nH]1 (centres undefined) | -7.23%
17 | COc1ccccc1CCN(C)Cc1nc(N)nc(N(C)C)n1 | -4.89%
18 | Cc1cc(C)c2[nH]c(C)c(CC(=O)N(C)CCN(C)C)c2c1 | 3.2%
19 | Cc1cccc(CC(=O)N2CCCC(N(C)CCCN(C)C)C2)c1 (centres undefined) | 6.04%
